In PubChem BioAssay:
Results with a measured potency or affinity are listed apart. Active and inactive are the calls of the source. The rule behind the calls is not given here.

Molecular target: Melanocortin receptor 4 (Homo sapiens) (UniProt P32245)
Test: MC4R antagonists, dose response, counter-screen for LGR2 antagonist project, cell-based, plate reader, cherry pick (AID 743444)
Details: MC4R-expressing cells, antagonist mode; series mostly up to 35 µM

| Structure (SMILES) | outcome |
| --- | --- |
| COc1cccc(C#Cc2ccc([C@@H]3[C@@H](CO)N(C(=O)C4CCC4)[C@H]3C#N)cc2)c1 | inactive |
| CC(C)(C)c1nc2ccc(Cl)cn2c1CC1CCCCC1 | inactive |
| O=C(c1ccc2c(c1)OCCO2)C1CCN(S(=O)(=O)c2ccc(F)cc2)CC1 | inactive |
| c1ccc(COc2cccc(-c3cc4nc(NCCCn5ccnc5)ccn4n3)c2)cc1 | inactive |
| CCCCOc1cc(NCc2ccccc2)c2ncn(C(C)C)c2c1 | inactive |
| O=C(Nc1ccc(N2CCN(C(=O)c3ccccc3)CC2)cc1)c1cc2ccccc2o1 | inactive |
| CC(=O)c1ccc(Nc2cc(C)nc3c(C)cc(C)cc23)cc1 | inactive |
| Cc1cccc(Cn2ncc(Cl)c(Cl)c2=O)c1 | inactive |
| Cc1ccc2nc(C(F)(F)F)c(C#N)c(N)c2c1 | inactive |
| COc1ccccc1N1CCN(C(=O)c2sc3nc(-c4ccc(F)cc4)cn3c2C)CC1 | inactive |
| CC(C)N(C(=O)COC(=O)c1ccccc1C(=O)c1ccc(Cl)c([N+](=O)[O-])c1)C(C)C | inactive |
| N#C[C@@H]1[C@H](c2ccc(C#Cc3cccc(F)c3)cc2)[C@@H](CO)N1C(=O)C1CC1 | inactive |
| COC(=O)c1ccc(Nc2cc(C)nc3ccc(C)cc23)cc1 | inactive |
| CC(C)OC(=O)c1ccc(NCc2cc(O)ccc2O)cc1Cl | inactive |
| CCOc1cccc2sc(Nc3nc4ccc(NC(C)=O)cc4s3)nc12 | inactive |
| CCCCn1nnnc1C(c1cc2ccccc2o1)N1CCN(c2ccncc2)CC1 (stereo not given) | inactive |
| O=C(CSc1nc2ccccc2[nH]1)Nc1nc(-c2cccc(Br)c2)cs1 | inactive |
| C[C@H]1CCCCO[C@@H](CN(C)C(=O)Nc2ccc(C(F)(F)F)cc2)[C@@H](C)CN([C@@H](C)CO)C(=O)c2cc(NC(=O)CCC(F)(F)F)ccc2O1 | inactive |
| Cc1ccc(NC(=O)c2ncn(CC(=O)N3CCN(c4ccccn4)CC3)n2)cc1C | inactive |
| C[C@@H]1CN([C@H](C)CO)C(=O)Cc2cc(NC(=O)CCC(F)(F)F)ccc2O[C@@H]1CN(C)CC1CCCCC1 | inactive |

| Structure (SMILES) | outcome |
| --- | --- |
| CCOCCCn1c(SCc2nc3ccccc3s2)nc2ccccc2c1=O | inactive |
| COc1ccc(C(=O)CC(Sc2ccccc2N)c2ccc(OC)cc2)cc1 (stereo not given) | inactive |
| CC(C)(C)c1ccc(Cn2c(=O)cnc3ccccc32)cc1 | inactive |
| COc1cc(/C=N/Nc2nc(C)nc3c2cnn3-c2ccccc2)ccc1O | inactive |
| O=[N+]([O-])c1cc(S(=O)(=O)N2CCCCCC2)ccc1Cl | inactive |
| Cn1c(=O)c2cc(NC(=O)NCc3ccccc3)ccc2n1C/C=C/c1ccccc1 | inactive |
| COc1ccc2cc(C#N)c(Nc3cccc(F)c3)nc2c1 | inactive |
| COc1ccccc1CN(C)C[C@@H]1OCc2cnnn2CCCC(=O)N([C@H](C)CO)C[C@H]1C | inactive |
| CNCc1ccccc1Sc1ccc(O)c(O)c1 | inactive |
| O=C(CSc1ncnc2[nH]ncc12)Nc1nc(-c2ccc(F)c(F)c2)cs1 | inactive |
| Cc1ccc(S(=O)(=O)Nc2ccc3c(c2)C(=O)N([C@H](C)CO)C[C@@H](C)[C@H](CN(C)S(=O)(=O)c2cccs2)OCCCC[C@@H](C)O3)cc1 | inactive |
| CCOC(=O)c1c(C)n(C)c2ccc(OCC(O)CNCCc3ccccc3)cc12 (stereo not given) | inactive |
| O=C(Cn1ncc(Cl)c(Cl)c1=O)N1CCOCC1 | inactive |
| O=C(c1ccc(CSc2nc3ccncc3[nH]2)cc1)N1CCN(c2cccc(Cl)c2)CC1 | inactive |
| O=C(C[C@@H]1C[C@H]2c3cc(NC(=O)c4ccc5c(c4)OCO5)ccc3O[C@H]2[C@@H](CO)O1)NCc1ccc(Oc2ccccc2)cc1 | inactive |
| COc1ccc(-c2cc(C(F)(F)F)nc(S(=O)(=O)CCCC(=O)Nc3cccc(O)c3)n2)cc1OC | inactive |
| COc1ccc(S(=O)(=O)N2CCOCC2)cc1NC(=O)COc1ccc(C)cc1 | inactive |
| COc1cc(NC2CCCCC2O)c2nc(-c3ccc(Cl)cc3)ccc2c1 (stereo not given) | inactive |
| CC(C)c1ccc2c(c1)C(N1CCNCC1)Cc1ccc(F)cc1S2 (stereo not given) | inactive |
| Oc1ccc(-c2csc(-c3cccnc3)n2)c(O)c1 | inactive |
